# Giardia FBPA inh – qHTS Assay for Inhibitors of Fructose-1,6-bisphosphate Aldolase from Giardia Lamblia; 290,000 tested, 0.71% active; Potency, µM (series often up to 59.6 µM), for the others: top-dose activity, negative = inhibition, usual class: inhibitors; AID 2451, 2010; purified Giardia FBPA; note: potency is the fitted concentration of half-maximal effect; nearly all actives have a fitted effect of over 55% in size
# Target sequence (A8B2U2 whole entry, looked up): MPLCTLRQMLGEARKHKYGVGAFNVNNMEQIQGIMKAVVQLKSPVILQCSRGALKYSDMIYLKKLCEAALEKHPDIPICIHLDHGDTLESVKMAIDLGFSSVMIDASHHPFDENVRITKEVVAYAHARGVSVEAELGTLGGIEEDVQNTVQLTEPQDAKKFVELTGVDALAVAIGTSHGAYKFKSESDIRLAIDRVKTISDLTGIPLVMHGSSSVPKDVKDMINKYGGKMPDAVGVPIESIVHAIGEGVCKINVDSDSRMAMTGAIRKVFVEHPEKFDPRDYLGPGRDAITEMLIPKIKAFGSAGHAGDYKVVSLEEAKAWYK
#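 40 nM FBPA preincubated 10 min at RT with compound (up to 57.5 uM final), then substrate plus GAPDH/TPI/NAD/arsenate coupling and diaphorase/resazurin added. Fluorescence read after 20 min at RT, 525/598 nm.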
# HCMV antiviral – qHTS Assay for inhibitors of the human cytomegalovirus (HCMV). HFF cells, HCMV-luciferase reporter, 72 h; hits give low values. activity change, negative = inhibition, % at 57.5 µM. 410,000 tested, 4.5% active. AID 1259415, 2018; in the data active = activity change below about -60%; inconclusive = no clear call, values can overlap the other calls; inactive = above about -39%
#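 Inhibition of viral replication was scored as loss of reporter luminescence in HFFs infected with HCMV-luciferase (MOI 1 PFU/cell) for 72 h; compounds tested at 2 doses, normalized to buffer and Salinomycin controls.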
# LASV entry inh – qHTS for Inhibitors of binding or entry into cells for Lassa Virus | 300,000 tested, 1.2% active | Lassa virus pseudotype entry inhibition, cell reporter | Potency, µM (series often up to 37.9 µM), for the others: at the top dose activity change, negative = inhibition, usual class: inhibitors; calls by dose curve; tested in HEK293 cells; note: potency is the fitted concentration of half-maximal effect; nearly all actives have a fitted effect of over 50% in size
# Marburg entry inh – qHTS for inhibitors of binding or entry into cells for Marburg Virus; Marburg virus pseudotyped entry inhibition, cell reporter; 300,000 tested, 1.8% active; Potency, µM (series often up to 37.8 µM), for inactives: top-dose activity change, negative = inhibition, actives largely listed as inhibitors; AID 540276, 2011; calls by dose curve; tested in HEK293 cells; note: potency is the fitted concentration of half-maximal effect
# FMDV inh – High Throughput Screening for Foot and Mouth Disease Virus Antivirals. AID 1159524, 2015. 410,000 tested, 1.2% active. FMDV antiviral cell-based qHTS. Potency, µM (top dose mostly 57.9 µM), without a hit: top-dose activity change, negative = inhibition, actives largely listed as inhibitors; calls by dose curve; tested in HEK293T cells; note: read-out not given here; potency is the fitted concentration of half-maximal effect; nearly all actives have a fitted effect of over 45% in size
# HCV inh – qHTS Assay for Inhibitors of Hepatitis C Virus (HCV); Potency, µM (highest dose often 41.8 µM), without a hit: at the top dose activity change, negative = inhibition, actives largely listed as inhibitors; 340,000 tested, 3.4% active; Huh7.5.1 HCVcc-Cre infection, luciferase reporter, 44 h; note: potency is the fitted concentration of half-maximal effect
#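 A cell-based infection assay in which seeded cells (1,000 per well) receive test compound after 4 h, are inoculated with HCVcc-Cre at approximately 0.5 moi, and are incubated 44 h before luminescence detection.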
# An asterisk follows results filed as active; ? = inconclusive; . = no result given; ! = not confirmed by another sample; [ ] = another dose, or the depositor's remark. An excerpt weighted towards active compounds, which were near 8.3% of everything screened. Unless noted, calls come from the whole dose curve; as a rule, active = well fitted curve in the direction sought with a large enough effect; inconclusive = small, poorly fitted or top-dose-only effect, or another doubt; inactive = no such curve, though single readings can be large; an effect the other way counts as inactive or inconclusive. % is set by controls: 0 for no effect and ±100 for the full control effect.
SMILES,Giardia FBPA inh,HCMV antiviral,LASV entry inh,Marburg entry inh,FMDV inh,HCV inh
Cc1nc2ncccn2c1-c1csc(Nc2ccc(N(C)C)cc2)n1,-22%,-65*,-3%,?,?,-22%
CCOc1cccc(C=NNc2nc(=O)cc(C(=O)OC)s2)c1O,.,-27,.,.,.,.
O=C1N=C(N2CCc3ccccc3C2)S/C1=C\c1cccc(O)c1,-3%,8,21µM*,24%,6%,4%
COc1ccc(-c2cc(=O)oc3c(C)c(OC(C)C(=O)Nc4ccc(CN5CCOCC5)cc4)ccc23)cc1 (stereo unspecified),.,?,.,.,1%,13µM*
Cc1ccc(S(=O)(=O)N(CC(O)CN2C(=O)NC(C)(C)C2=O)c2cccc(C)c2)cc1 (stereo unspecified),3%,10,-9%,9%[46.1 µM],-2%,5%
O=c1c2c3c(sc2ncn1/N=C/c1ccc([N+](=O)[O-])o1)CCCC3,-23%,-6,?,1%,28µM*,14%
CCOc1ccc(N2CC(NC(=O)c3ccc(Cl)cc3)CC2=O)cc1 (stereo unspecified),.,-7,13%[46.1 µM],.,-10%,.
CC(C)Cc1nc(SCC(=O)NCC2CCCO2)c2c(=O)n(C)c(=O)n(C)c2n1 (stereo unspecified),2%,-78*,.,.,-5%,-12%
OCC1O[C@@H](OC2C(O)C(CO)O[C@@]2(CO)O[C@@H]2OC(CO)C(O)C(O)C2O)C(O)C(O)C1O (stereo partly specified),2%,.,.,.,-10%,.
CCCCn1c(=O)c2[nH]c(C34CC5CC(CC3C5)C4)nc2n(CCCO)c1=O,-6%,.,.,.,-9%,.
Cc1ccc(NC(=O)C2CCN(S(=O)(=O)c3c(C)noc3/C=C/c3cccs3)CC2)cc1F,.,?,-22%[46.1 µM],-5%[46.1 µM],?,.
O=C(c1cc(-c2ccc(Cl)c(Cl)c2)on1)N1CCCCCC1,-1%,1,8%[46.1 µM],?,14%,6%
Cc1ccc(NC(=O)CSc2nnc(COc3ccc(C#N)cc3)n2-c2ccccc2)cc1C,-1%,-13,?,7.3µM*,-3%,?
CCC(C(=O)Nc1ccccc1C(=O)OC)n1nc(C)c2c(C)n(-c3ccc(C)cc3)nc2c1=O (stereo unspecified),.,-94*,?,.,-10%,.
Cc1ccc(-c2csc3nc(SCC(=O)N(C)C)n(Cc4ccccc4)c(=O)c23)cc1,0%,37,?,?,0%,32µM*
O=C(NNC(=S)NC(=O)c1ccc(Br)cc1)c1cccc([N+](=O)[O-])c1,?,-105*,.,.,-13%,-15%
O=C(/C=C/c1ccccn1)NCC1Cc2cccc(-c3ncccn3)c2O1 (stereo unspecified),.,.,.,.,-13%,.
CC(=O)c1c(C)[nH]c(C(=O)OCc2cccc(Cl)c2)c1C,0%,41,?,?,-17%,11µM*
CCOc1ccc(N(CC(=O)Nc2ccccc2OCC)S(=O)(=O)c2c(C)noc2C)cc1,.,-86*,.,.,-28%,11µM*
Cc1c(Cl)cccc1-n1ncc(C(=O)Nc2ccc(Br)cc2F)c1C1CCNCC1,.,?,2%[46.1 µM],.,?,.
CCC(C(=O)Nc1ccccc1Cl)n1nc(C)c2c(C)n(-c3ccccc3)nc2c1=O (stereo unspecified),.,-80*,2%[46.1 µM],?,-10%,?
Cc1ccc(-c2cc(C(F)F)nc(NCc3cccnc3)n2)cc1,-1%,38,?,?,?,6.3µM*
O=C(Nc1ccc(C(=O)N2CCCc3ccccc32)cc1)c1cccs1,-8%,43,-27%[46.1 µM],11µM*,-5%,-25%
COc1cc(NC(=O)CSc2ncccc2C(=O)OC(C)C)cc(OC)c1,1%,-108*!,1%[46.1 µM],-26%,-25%,?
COc1ccc(C2CC(=O)c3c(C)nc(N4CCN(C=O)CC4)nc3C2)c(OC)c1 (stereo unspecified),.,-23,-16%[46.1 µM],-23%[46.1 µM],?,.
SMILES,Giardia FBPA inh,HCMV antiviral,LASV entry inh,Marburg entry inh,FMDV inh,HCV inh
O=C(Nc1cccnc1)c1ccc(S(=O)(=O)c2ccc(Cl)cc2)cc1,4%,-86*,?,?,28µM*,?
CS(=O)(=O)Nc1ccc(C(=O)Nc2ccc(S(=O)(=O)N3CCCCC3)cc2)cc1,.,-76*,-1%,0%,0%,-24%
COc1ccc(Cl)cc1NC1=NCC(C)S1 (stereo unspecified),1%,2,2%,22%,-3%,11µM*
CON(C)C(=O)/C=C/[C@@H](CC1CCCC1)NC(=O)C(F)(F)F,.,-14,.,.,.,.
O=C(COc1cccc(NC(=O)c2cccc([N+](=O)[O-])c2)c1)c1ccc(Br)cc1,17%,-73*,22µM*,?,20µM*,14µM*
CCOC(=O)c1cc(C)n(CC2CCC(C(=O)Nc3ccccc3OC)CC2)c1C (stereo unspecified),.,-30,-1%[46.1 µM],.,-24%,.
O=C(Nc1cc(S(=O)(=O)N2CCCCC2)ccc1O)c1ccccc1NS(=O)(=O)c1ccc(F)cc1,1%,5,?,-18%[46.1 µM],?,18%
C[C@]12CCC3C(CCC4=CC(O)CC[C@@]43/C=N/O)C1(O)CCC2C1=CC(=O)OC1 (stereo partly specified),3%,-96*,?,?,-17%,2.2µM*
CN(C)S(=O)(=O)c1cc(NC(=O)CSc2ncc(C(F)(F)F)cc2Cl)ccc1Cl,0%,?,?,?,28µM*,?
CCOc1ccc(-c2c(C(=O)N/N=C/c3cccc(Br)c3)nnn2-c2nonc2N)cc1,.,-63*,.,.,-21%,34%
COc1ccc(S(=O)(=O)N2CCCCCC2)cc1NC(=O)CCCOc1ccccc1,.,-31,.,.,6%,13µM*
Cc1cc(C(=O)COc2cccnc2[N+](=O)[O-])c(C)n1Cc1cccs1,-20%,15,?,?,7.9µM*,?
COc1ccc(CN(C)C(=O)CCc2ccc(S(=O)(=O)N3CCCCCC3)cc2)c(OC)c1,.,-13,.,.,0%,?
O=C(O)COc1ccc2ccccc2c1,-1%,.,.,.,.,.
COc1ccc(/C=N/NC(=O)c2ccccc2Cl)cc1CSc1nc2ccccc2s1,-5%,?,13µM*,?,9%,?
CCn1c(SCc2nc3ccccc3[nH]2)nnc1-c1ccc(OC)cc1,-7%,-73*,-3%,-11%,?,?
CCCn1nnc2c(=O)oc3ccccc3c21,-1%,-5,-12%,3%,-14%,18%
C/C1=C/CCCc2cc(OS(=O)(=O)C(F)(F)F)ccc2OCC1,.,-5,.,.,.,.
O=C(O)c1ccc2c(c1)C(=O)N([C@H](Cc1c3ccccc3cc3ccccc13)C(=O)O)C2=O,9%,.,.,.,.,.
COc1cccc(Nc2c3c(nc4c(-c5ccccc5)c(C)nn24)CCC3)c1,8%,-63*,?,?,?,?
COc1ccc(CNC(=O)Nc2ccc([N+](=O)[O-])cc2)cc1,7%,-10,.,.,1%,-16%[8.37 µM]
CCOc1ccccc1N(C)C(=O)Cn1cnc2sc(C)c(S(=O)(=O)N3CCC(C)CC3)c2c1=O,.,-3,1%[46.1 µM],3%[46.1 µM],-15%,.
CNc1cc(OC)c(C(=O)N[C@@H]2CCN(Cc3ccccc3)[C@H]2C)cc1Cl,-4%,.,.,.,.,.
